Test results from the antibiotic and cytotoxicity screens of Wong et al. (2023).
The campaign covered roughly 39,000 compounds. About 1,500 (3.8%) were called active. This excerpt belongs to a sample that is enriched for actives.

Test system: HSkMC (human skeletal muscle cells)
Test: cytotoxicity call (relative viability < 0.9)
Settings: 10 µM

Compound	cytotoxicity call
C[C@H]1CN([C@@H](C)CO)C(=O)Cc2cc(NC(=O)Cc3ccccc3)ccc2O[C@H]1CN(C)S(=O)(=O)c1ccccc1	inactive
C[C@@H]1CCCCO[C@H](CN(C)Cc2ccc(C(F)(F)F)cc2)[C@H](C)CN([C@H](C)CO)C(=O)c2cc(NC(=O)NC3CCCCC3)ccc2O1	active
C[C@@H]1CN([C@@H](C)CO)C(=O)c2cccc(NC(=O)Nc3cccc4ccccc34)c2O[C@H]1CN(C)C(=O)Nc1cccc2ccccc12	inactive
CO[C@H]1CN(C)C(=O)c2ccc(NS(=O)(=O)c3cn(C)cn3)cc2OC[C@@H](C)N(CC2CC2)C[C@@H]1C	inactive
C[C@@H]1CN([C@H](C)CO)C(=O)Cc2cc(NC(=O)Nc3ccc4c(c3)OCO4)ccc2O[C@H]1CN(C)Cc1ccc(Cl)c(Cl)c1	inactive
CS(=O)(=O)N1CCN(Cc2cc3nc(-c4cccc5n[nH]cc45)nc(N4CCOCC4)c3s2)CC1	active
Nc1cccn2ncnc12	inactive
Cc1noc(C)c1S(=O)(=O)Nc1ccc2c(c1)C(=O)N([C@@H](C)CO)C[C@@H](C)[C@@H](CN(C)S(=O)(=O)c1cn(C)cn1)OCCCC[C@@H](C)O2	inactive
Cc1ccc(C(=O)N(CCCN)[C@@H](c2oc3cc(Cl)ccc3c(=O)c2Cc2ccccc2)C(C)C)cc1	active
C[C@@H]1CN([C@H](C)CO)C(=O)c2cccc(NS(=O)(=O)c3ccc(F)cc3)c2O[C@@H]1CN(C)C(=O)Nc1ccc(C(F)(F)F)cc1	inactive
Cc1noc(C)c1S(=O)(=O)Nc1ccc2c(c1)CC(=O)N([C@@H](C)CO)C[C@H](C)[C@@H](CN(C)CC1CC1)O2	inactive
C[C@H](CO)N1C[C@H](C)[C@H](CN(C)S(=O)(=O)c2ccc(Cl)cc2)Oc2ccc(NC(=O)Nc3ccc(C(F)(F)F)cc3)cc2CC1=O	active
C[C@@H]1CN([C@@H](C)CO)C(=O)Cc2cc(NC(=O)Nc3ccc(F)cc3)ccc2O[C@H]1CN(C)C(=O)Nc1ccc(C(F)(F)F)cc1	inactive
CCCCCOc1ccc(-c2cc(-c3ccc(C(=O)N[C@H]4C[C@@H](O)[C@@H](O)NC(=O)[C@H]5[C@@H](O)[C@@H](C)CN5C(=O)[C@H]([C@@H](O)CC(N)=O)NC(=O)[C@H]([C@@H](O)[C@@H](O)c5ccc(O)c(OS(=O)(=O)O)c5)NC(=O)[C@H]5C[C@@H](O)CN5C(=O)[C@H]([C@@H](C)O)NC4=O)cc3)no2)cc1	inactive
COc1ccc2c3c([nH]c2c1)[C@H](CO)N(Cc1ccc(cc1)Cl)C[C@]13CCN(CCc2ccccc2)CC1	inactive
C[C@@H]1CN([C@@H](C)CO)C(=O)Cc2cc(NS(=O)(=O)c3ccc(F)cc3)ccc2O[C@@H]1CN(C)Cc1ccc(Oc2ccccc2)cc1	active
C[C@H]1CCCCO[C@@H](CN(C)C(=O)Nc2ccc3c(c2)OCO3)[C@@H](C)CN([C@@H](C)CO)C(=O)c2cc(NS(=O)(=O)c3cccs3)ccc2O1	inactive
C=CCNC(=O)CSc1nc(=O)cc(N)[nH]1	inactive
C[C@@H]1CCCCO[C@@H](CN(C)Cc2ccc(Cl)c(Cl)c2)[C@@H](C)CN([C@H](C)CO)C(=O)c2cc(NS(=O)(=O)c3ccc(F)cc3)ccc2O1	inactive
c1ccc(Nc2ncnc3cc(-c4ccccc4)sc23)cc1	inactive
COc1ccc(S(=O)(=O)Nc2ccc3c(c2)CC(=O)N([C@H](C)CO)C[C@@H](C)[C@H](CN(C)Cc2ccncc2)O3)cc1	inactive
O=C(N[C@@H]1CC=CC[C@H](CC(=O)N(CCO)Cc2ccccc2)C(=O)NC[C@H](c2ccccc2)OC1=O)OCC1c2ccccc2-c2ccccc21	inactive
O=C(NC1Cc2ccccc2C1)[C@H]1[C@H](CO)[C@H]2Cn3c(cccc3=O)[C@H]2N1C(=O)c1cnccn1	inactive

Compound	cytotoxicity call
C[C@H]1CN([C@@H](C)CO)S(=O)(=O)c2ccc(C#CCC3CCCC3)cc2O[C@@H]1CN(C)C(=O)c1cnccn1	inactive
CC(C)NC(=O)N(C)C[C@@H]1OCCCC[C@@H](C)Oc2ccc(NC(=O)CCCCCC(=O)Nc3ccccc3N)cc2C(=O)N([C@H](C)CO)C[C@H]1C	inactive
Cc1cc(O)c(C(C)C)cc1Cl	inactive
C[C@@H]1CCCCO[C@H](CN(C)CC2CCCCC2)[C@H](C)CN([C@@H](C)CO)C(=O)c2cc(NC(=O)Nc3ccc(F)cc3)ccc2O1	inactive
C[C@@H]1CN([C@H](C)CO)C(=O)c2cc(NC(=O)Nc3ccc4c(c3)OCO4)ccc2O[C@@H](C)CCCCO[C@H]1CN(C)Cc1ccccc1	inactive
C[C@@H]1CN([C@H](C)CO)S(=O)(=O)c2ccc(C#CC3CC3)cc2O[C@H]1CN(C)Cc1ccc(F)cc1	active
C[C@@H]1CN([C@@H](C)CO)C(=O)c2cc(NC(=O)Cc3cn(C)c4ccccc34)ccc2O[C@H]1CN(C)Cc1ccc(Oc2ccccc2)cc1	inactive
C[C@@H]1CCCCO[C@H](CN(C)C(=O)NC2CCCCC2)[C@@H](C)CN([C@@H](C)CO)C(=O)c2cc(NC(=O)C3CCCCC3)ccc2O1	inactive
C[C@@H]1CN([C@@H](C)CO)C(=O)c2cc(NC(=O)Nc3ccc(C(F)(F)F)cc3)ccc2O[C@@H](C)CCCCO[C@H]1CN(C)Cc1ccc2c(c1)OCO2	active
CC(C)(N)CO.Cn1c(=O)c2[nH]c(Br)nc2n(C)c1=O	inactive
C=CCC[C@@H](Cc1ccc(F)cc1)C(=O)O[C@@H](CNC(=O)[C@@H](CC=C)CC(=O)N[C@@H](CO)Cc1ccccc1)c1ccccc1	active
C[C@H]1CN([C@@H](C)CO)S(=O)(=O)c2ccc(Br)cc2O[C@H]1CN(C)C(=O)CCN1CCCCC1	inactive
Cc1ccc(S(=O)(=O)Nc2ccc3c(c2)C(=O)N([C@@H](C)CO)C[C@@H](C)[C@H](CN(C)Cc2ccc(Cl)c(Cl)c2)OCCCC[C@@H](C)O3)cc1	inactive
C[C@@H]1CN([C@@H](C)CO)C(=O)c2cccc(NC(=O)Nc3ccc(C(F)(F)F)cc3)c2O[C@@H]1CN(C)C(=O)NC1CCCCC1	inactive
Cc1noc(C)c1NC(=O)N(C)C[C@H]1Oc2ccc(NS(=O)(=O)c3cccs3)cc2CC(=O)N([C@@H](C)CO)C[C@H]1C	inactive
O=C(C[C@H]1C[C@H]2c3cc(NS(=O)(=O)c4ccc(F)cc4)ccc3O[C@H]2[C@H](CO)O1)NCc1ccc(Oc2ccccc2)cc1	inactive
C[C@@H]1CCCCO[C@H](CN(C)Cc2ccc3c(c2)OCO3)[C@H](C)CN([C@H](C)CO)C(=O)c2cc(NC(=O)Nc3ccc(C(F)(F)F)cc3)ccc2O1	active
C[C@@H]1CN([C@@H](C)CO)C(=O)c2cccc(NC(=O)Nc3ccc(C(F)(F)F)cc3)c2O[C@@H]1CN(C)C(=O)Nc1cccc2ccccc12	active
C[C@@H]1CN([C@H](C)CO)S(=O)(=O)c2ccc(C#CCN(C)C)cc2O[C@@H]1CN(C)S(C)(=O)=O	inactive
C[C@H]1CN=C(NS(=O)(=O)c2ccccc2)N1	inactive
CO[C@H]1CN(C)C(=O)c2cc(NC(=O)Nc3ccc(Cl)cc3)ccc2OC[C@@H](C)N(C(=O)Nc2c(C)noc2C)C[C@H]1C	inactive
C[C@@H]1CCCCO[C@H](CN(C)Cc2ccccc2)[C@@H](C)CN([C@@H](C)CO)C(=O)c2cc(NC(=O)Cc3ccccc3)ccc2O1	inactive
c1ccc2c(c1)[nH]c1ncccc12	inactive

Compound	cytotoxicity call
C=CC[C@H](CC(=O)N(CCO)Cc1ccccc1)C(=O)NC[C@H](OC(=O)[C@@H](CC=C)Cc1ccc(F)cc1)c1ccccc1	active
O=C(OC[C@H]1O[C@@H](OC(=O)c2cc(O)c(O)c(O)c2)[C@H](O)[C@@H](OC(=O)c2cc(O)c(O)c(O)c2)[C@@H]1O)c1cc(O)c(O)c(O)c1	inactive
C[C@H](CO)N1C[C@H](C)[C@@H](CN(C)Cc2ccccc2C(F)(F)F)OCc2ccccc2-c2ccccc2C1=O	inactive
C[C@H]1CN([C@@H](C)CO)C(=O)Cc2cc(NC(=O)CCC(F)(F)F)ccc2O[C@H]1CN(C)S(=O)(=O)c1cccs1	inactive
O=C(C[C@@H]1CC=CCC[C@H](Cc2ccc(F)cc2)C(=O)OC[C@@H](Cc2c[nH]c3ccccc23)NC1=O)N[C@@H](CO)Cc1ccccc1	inactive
C[C@@H](O)[C@@H](O)[C@@H](O)C/C=N/NC(=O)c1ccc(C(=O)NO)cc1	inactive
C[C@@H]1CN([C@@H](C)CO)S(=O)(=O)c2ccc(C#Cc3ccccc3F)cc2O[C@@H]1CN(C)C(=O)Cc1cccnc1	inactive
C[C@H]1CN([C@@H](C)CO)C(=O)c2cccc(NC(=O)C3CCCCC3)c2O[C@H]1CN(C)Cc1ccc(Oc2ccccc2)cc1	inactive
C[C@H](CO)N1C[C@H](C)[C@@H](CN(C)Cc2ccncc2)Oc2ccc(NS(=O)(=O)c3ccc(F)cc3)cc2C1=O	inactive
C=C1C2CCC3(C)C(c4ccoc4)OC(=O)CC13OC1CC(=O)C(C)(C)C(C(O)C(=O)OC)C12C (stereo not given)	inactive
CN1C(=O)c2cc(NC(=O)c3ccc(C(F)(F)F)cc3)ccc2OC[C@@H]2O[C@H](CC(=O)NC3Cc4ccccc4C3)CC[C@H]21	inactive
CC(C)NC(=O)N(C)C[C@@H]1OCCCC[C@@H](C)Oc2ccc(NC(=O)C3CCCCC3)cc2C(=O)N([C@@H](C)CO)C[C@@H]1C	inactive
CN1C(=O)c2cc(NC(=O)c3ccc(C(F)(F)F)cc3)ccc2OC[C@@H]2O[C@@H](CC(=O)NC3Cc4ccccc4C3)CC[C@H]21	active
Cc1ccc(S(=O)(=O)Nc2ccc3c(c2)C(=O)N([C@@H](C)CO)C[C@H](C)[C@H](CN(C)Cc2ccc(C(=O)O)cc2)OCCCC[C@H](C)O3)cc1	inactive
O=C(C[C@H]1CC[C@@H](NC(=O)Cc2ccccn2)[C@H](CO)O1)NCCc1ccncc1	inactive
Nc1ccn([C@@H]2O[C@H](CO)[C@@H](O)[C@H]2O)c(=O)n1	inactive
CN(c1c[nH]c(=O)[nH]c1=O)C1CCCCC1	inactive
C[C@@H]1CN([C@H](C)CO)C(=O)Cc2cc(NS(=O)(=O)c3cccs3)ccc2O[C@H]1CN(C)S(=O)(=O)c1ccc(F)cc1	inactive
C[C@@H]1CN([C@@H](C)CO)C(=O)c2cc(NC(=O)Nc3ccccc3)ccc2O[C@@H](C)CCCCO[C@H]1CN(C)S(=O)(=O)c1cccs1	inactive
Cc1ccc(S(=O)(=O)Nc2ccc3c(c2)C(=O)N([C@@H](C)CO)C[C@@H](C)[C@@H](CN(C)C(=O)Nc2ccc(C(F)(F)F)cc2)O3)cc1	inactive
Cc1ccc2c(c1)/C(=C/c1ccncc1)c1cc3ccccc3nc1-2	inactive
COc1ccccc1C#Cc1cnc2c(c1)C(=O)N([C@H](C)CO)C[C@@H](C)[C@H](CN(C)S(=O)(=O)c1cn(C)cn1)O2	active
